PubChem BioAssay (EPA / NIEHS)
Activity calls are given as the source filed them. Rule for the calls: active = hit-call score of the fitted dose curve at least 0.9, where 1 is the maximum; inactive = score below 0.9.

The compounds below were run on Urokinase-type plasminogen activator receptor (uPAR), PLAUR (gene 5329) (assay: BSK_BE3C_uPAR: BioMAP Diversity Plus: BE3C Assay for Urokinase-type plasminogen activator receptor (uPAR) Biomarker Activity (AID 2283039;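 for outcome: cells exposed to compound for one day before measurement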)). Settings: primary human bronchial epithelial cells; actives raise or lower the signal.
Experimental: BSK_BE3C is a cell-based, multiplexed-readout assay that uses bronchial epithelial cell, a human lung primary cell, with measurements taken at 24 hours after chemical dosing in a 96-well plate.BSK_BE3CAR is an assay component measured in the BSK_BE3C assay. It measures uPAR antibody related to regulation of gene expression using ELISA technology.Data from the assay component BSK_BE3CAR was analyzed into 1 assay endpoint. This assay endpoint, BSK_BE3CAR, was analyzed with bidirectional fitting relative to DMSO as the negative control and baseline of activity. Using a type of binding reporter, gain or loss-of-signal activity can be used to understand changes in the signaling as they relate to the gene PLAUR. Furthermore, this assay endpoint can be referred to as a primary readout, because this assay has produced multiple assay endpoints where this one serves a signaling function. To generalize the intended target to other relatable targets, this assay endpoint is annotated to the cytokine intended target family, where the subfamily is plasmogen activator.
The levels of cell surface (or secreted, indicated by the prefix "s") biomarker endpoints were measured by ELISA. Overt cytotoxicity to cells in confluent adherent cultures (all systems other than the BT system) was assessed by measuring total protein levels using sulforhodamine B (SRB) staining in parallel cultures at the time of biomarker measurements, indicated as SRB endpoints. For proliferation assays for adherent cell types, individual cell types are cultured at sub-confluence and relative cell numbers quantified by SRB staining at time points optimized for each system (48 h: 3C and CASM3C systems; 72 h: BT and HDF3CGF systems; 96 h: SAg system). SRB was performed by staining cells with 0.1% SRB after fixation with 10% TCA and reading wells at 560 nm.Viability and proliferation of PBMC (T cells) was quantified by Alamar Blue reduction for the SAg and BT systems. For PBMC viability (referred to as PBMC Cytotoxicity within the assay endpoint names), cells were plated (75,000/well in a 96-well plate) and then chemical samples added for 1 h before addition of activators, SEB and TSST-1 (20 ng/mL final concentration each). Cells were incubated for 90 h. Then, Alamar Blue (20 uL/well) (Invitrogen, Cat DAL1100) was added for 6 h, and the plates were read with a fluorescence microplate reader at 546/580 nm (excitation/emission). For PBMC proliferation, cells were plated and activated as above but incubated for only 16 h prior to addition of Alamar Blue. Plates were read after 6 h.

Row | SMILES | outcome | AC50
1 | CCn1c2ccccc2c2cc(N)ccc21 | inactive | –
2 | Cc1cc(C2(c3cc(C)c(O)cc3C)OS(=O)(=O)c3ccccc32)c(C)cc1O | inactive | –
3 | CC(=O)/C=C/C1=C(C)CCCC1(C)C | inactive | –
4 | CCC(=O)OCc1ccccc1 | inactive | –
5 | Nc1cc([N+](=O)[O-])ccc1O | inactive | –
6 | CC(=O)Nc1ccccc1O | inactive | –
7 | COc1cc(C=O)ccc1OC(=O)C(C)C | inactive | –
8 | COC(=O)c1ccc(C)cc1 | inactive | –
9 | C[C@H]1C[C@@H]2[C@H]([C@@H](O)C[C@@]3(C)[C@H]2CC[C@]3(O)C(=O)CO)[C@@]2(C)C=CC(=O)C=C12 | inactive | –
10 | NCCNCCN | inactive | –
11 | Nc1cc([N+](=O)[O-])ccc1Cl | inactive | –
12 | O=C(O)c1ccc([N+](=O)[O-])cc1 | inactive | –
13 | CCCCC(CC)COCCC#N (stereo not given) | inactive | –
14 | CCCCC(CC)COC(=O)/C=C\C(=O)OCC(CC)CCCC (stereo not given) | inactive | –
15 | O=C(O)c1cn(-c2ccc(F)cc2)c2cc(N3CCNCC3)c(F)cc2c1=O | inactive | –
16 | Cc1ccc(O)c(C(C)(C)C)c1 | – | 20 µM (active)
17 | c1ccc2sc(SN(C3CCCCC3)C3CCCCC3)nc2c1 | inactive | –
18 | Cc1ccc2n[nH]nc2c1 | inactive | –
19 | CC(=O)O[C@]1(C(C)=O)CC[C@H]2[C@@H]3C[C@H](C)C4=CC(=O)CC[C@]4(C)[C@H]3CC[C@@]21C | inactive | –
20 | CC[Si](OC(C)=O)(OC(C)=O)OC(C)=O | inactive | –

Row | SMILES | outcome | AC50
21 | CC(=O)[C@H]1CC[C@H]2[C@@H]3CC=C4C[C@@H](O)CC[C@]4(C)[C@H]3CC[C@]12C | inactive | –
22 | OC1OC[C@@H](O)[C@H](O)[C@H]1O (stereo not given in full) | inactive | –
23 | CCc1c(C)cc(N)c(CC)c1N | inactive | –
24 | BrC1CCC(Br)C(Br)CCC(Br)C(Br)CCC1Br (stereo not given) | inactive | –
25 | O=P(c1ccccc1)(c1ccccc1)c1ccccc1 | inactive | –
26 | O=C(O)c1cn(C2CC2)c2cc(N3CCNCC3)c(F)cc2c1=O | inactive | –
27 | C#C[C@]1(O)CC[C@H]2[C@@H]3CCC4=Cc5oncc5C[C@]4(C)[C@H]3CC[C@@]21C | inactive | –
28 | OC[C@H]1O[C@H](O[C@]2(CCl)O[C@H](CCl)[C@@H](O)[C@@H]2O)[C@H](O)[C@@H](O)[C@H]1Cl | inactive | –
29 | CN(CCOc1ccc(CC2SC(=O)NC2=O)cc1)c1ccccn1 (stereo not given) | – | 3.97 µM (active)
30 | c1ccc2c(c1)c1cccc3ccc4cccc2c4c31 | inactive | –
31 | Cc1ccc(Nc2ccc(O)c3c2C(=O)c2ccccc2C3=O)cc1 | inactive | –
32 | CC1CCC(C(C)CS)CC1S (stereo not given) | – | 20 µM (active)
33 | C=C(C)C(=O)O[C@H]1C[C@@H]2CC[C@@]1(C)C2(C)C | – | 32.2 µM (active)
34 | C=C[Si](OCC)(OCC)OCC | inactive | –
35 | C=CCOC(=O)CCC1CCCCC1 | inactive | –
36 | CNC[C@H](O)c1cccc(O)c1 | inactive | –
37 | CC(C)(COC(=O)c1ccccc1)COC(=O)c1ccccc1 | inactive | –
38 | CC(C)c1ccc(C(C)C)cc1 | – | 20 µM (active)
39 | CC1COc2ccccc2N1C(=O)C(Cl)Cl (stereo not given) | inactive | –
40 | CCCCCCCCCCCCCCCCCC(=O)OCC(CC)CCCC (stereo not given) | inactive | –
